“And” between values parts separate entries of the source, which are not always exact repeats. Equal values may be shown once. Hit rate of the full screen: of about 5,500 compounds, about 2,000 (36%) were called active. Another 18% or so got no clear call; they are omitted. Cut-off read from the data, not from the text of the source: active = normalized growth mostly below about 0.91 (no sharp cut-off); inconclusive = no clear call, values can overlap the other calls; inactive = mostly above about 0.92. This is one part of the list.
Experiment: chemical genetic growth profiling, strain panel (AID 1159580);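 note: tested at 20 µM; growth read once vehicle control cultures reached saturation at 30 °C; 1 = growth at the plate median or of vehicle wells; lower values mean less growth of the strain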
Conditions: S. cerevisiae deletion strains, growth OD

Measured: normalized growth

O=C1C=C(O)c2ccccc2C1=O
active: locus YAL021C, strain ccr4, hits give low values 0.905 | locus YDR137W, strain rgp1, hits give low values 0.683 | locus YDR159W, strain sac3, hits give low values 0.802 | locus YDR334W, strain swr1, hits give low values 0.884 | locus YFR010W, strain ubp6, hits give low values 0.896 | locus YHR079C, strain IRE1, hits give low values 0.774 | locus YJL164C, strain tpk1, hits give low values 0.913
inactive: locus YAL013W, strain DEP1, hits give low values 0.969 | locus YAL026C, strain drs2, hits give low values 0.938 | locus YAL030W, strain snc1, hits give low values 0.959 | locus YBL061C, strain skt5, hits give low values 0.956 | locus YBR009C, strain hhf1, hits give low values 0.948 | locus YBR021W, strain FUR4, hits give low values 1.05 | locus YBR023C, strain chs3, hits give low values 0.95 | locus YBR171W, strain sec66, hits give low values 0.952 | locus YBR229C, strain ROT2, hits give low values 0.979 | locus YBR231C, strain swc5, hits give low values 0.932 | locus YBR279W, strain paf1, hits give low values 0.953 | locus YCL011C, strain gbp2, hits give low values 0.925 | locus YCL016C, strain dcc1, hits give low values 0.95 | locus YCL029C, strain bik1, hits give low values 0.971 | locus YCL061C, strain MRC1, hits give low values 0.93 | locus YCL069W, strain vba3, hits give low values 0.963 | locus YCR088W, strain abp1, hits give low values 0.934 | locus YDL005C, strain med2, hits give low values 0.947 | locus YDL035C, strain GPR1, hits give low values 1.01 | locus YDL040C, strain nat1, hits give low values 0.966 | locus YDL074C, strain BRE1, hits give low values 1.03 | locus YDL101C, strain DUN1, hits give low values 0.971 | locus YDL134C, strain PPH21, hits give low values 0.968 | locus YDL185W, strain tfp1, hits give low values 0.907 | locus YDL192W, strain arf1, hits give low values 0.958 | locus YDR001C, strain nth1, hits give low values 0.944 | locus YDR069C, strain doa4, hits give low values 0.912 | locus YDR101C, strain arx1, hits give low values 0.978 | locus YDR150W, strain NUM1, hits give low values 0.972 | locus YDR162C, strain NBP2, hits give low values 0.882 | locus YDR195W, strain ref2 0.995 | locus YDR297W, strain sur2, hits give low values 0.931 | locus YDR318W, strain mcm21, hits give low values 0.928 | locus YDR335W, strain msn5, hits give low values 0.94 | locus YDR388W, hits give low values 0.966 | locus YDR392W, strain spt3, hits give low values 0.796 | locus YDR502C, strain sam2, hits give low values 0.941 | locus YEL003W, strain gim4, hits give low values 0.925 | locus YEL037C, strain rad23, hits give low values 0.944 | locus YEL061C, strain CIN8 (second series), hits give low values 0.948 | locus YEL061C, strain CIN8, hits give low values 0.966 | locus YER015W, strain faa2, hits give low values 0.94 | locus YER016W, strain bim1, hits give low values 0.957 | locus YER110C, hits give low values 0.955 | locus YER111C, strain swi4, hits give low values 0.965 | locus YER155C, strain BEM2 (second series), hits give low values 0.954 | locus YER155C, strain BEM2, hits give low values 0.957 | locus YER167W, strain BCK2, hits give low values 0.98 | locus YGL078C, strain dbp3, hits give low values 1.01 | locus YGL086W, strain mad1, hits give low values 0.976 | locus YGL167C, strain pmr1, hits give low values 0.948 | locus YGL173C, strain kem1, hits give low values 0.942 | locus YGL227W, strain vid30, hits give low values 0.977 | locus YGL240W, strain doc1, hits give low values 0.89 | locus YGL248W, strain PDE1, hits give low values 0.966 | locus YGL253W, strain hxk2, hits give low values 0.924 | locus YGR078C, strain PAC10, hits give low values 0.963 | locus YGR135W, strain pre9, hits give low values 0.973 | locus YGR252W, strain gcn5, hits give low values 1.03 | locus YHR013C, strain ard1, hits give low values 0.963 | locus YHR027C, strain rpn1, hits give low values 0.935 | locus YHR030C, strain SLT2, hits give low values 0.963 and 0.867 | locus YHR079C, strain IRE1 (second series), hits give low values 0.981 | locus YHR094C, strain hxt1, hits give low values 1 | locus YHR129C, strain ARP1, hits give low values 0.988 | locus YHR142W, strain chs7, hits give low values 0.93 | locus YHR200W, strain rpn10, hits give low values 0.962 | locus YIL066C, strain RNR3, hits give low values 0.972 | locus YIL073C, strain SPO22, hits give low values 0.992 | locus YIL125W, strain kgd1, hits give low values 0.962 | locus YIR030C, strain dcg1, hits give low values 0.972 | locus YJL092W, strain hpr5, hits give low values 0.934 | locus YJL095W, strain BCK1 (second series), hits give low values 0.931 | locus YJL095W, strain BCK1, hits give low values 0.949 and 0.923 | locus YJL115W, strain asf1, hits give low values 0.938 | locus YJL129C, strain trk1, hits give low values 0.967 | locus YJL134W, strain LCB3, hits give low values 0.967 | locus YJL154C, strain vps35, hits give low values 0.933 | locus YJL166W, strain qcr8, hits give low values 0.92 | locus YJL168C, strain set2, hits give low values 0.955 | locus YJL187C, strain SWE1 (second series), hits give low values 0.957 | locus YJL187C, strain SWE1, hits give low values 0.946

— PubChem BioAssay AID1159580 (chemical genetic matrix, 2015)
